Records with an inconclusive call do not appear. Calls of active or inactive are those of the source. Unless noted, calls come from the whole dose curve; as a rule, active = well fitted curve in the direction sought with a large enough effect; inconclusive = small, poorly fitted or top-dose-only effect, or another doubt; inactive = no such curve, though single readings can be large; an effect the other way counts as inactive or inconclusive.
Legend:
[1] = biological target: Cytochrome P450 3A4 (Homo sapiens) (UniProt P08684); assay: qHTS Assay for Inhibitors and Substrates of Cytochrome P450 3A4 (AID 884); note: potency is the fitted concentration of half-maximal effect; nearly all actives have a fitted effect of over 50% in size
In short: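 Luminescent readout of luciferin produced by CYP3A4 (20 nM) dealkylation of Luciferin-PPXE, 25 uM (its KM). NADPH-driven reaction ran 60 min at RT after 10 min compound preincubation; data scaled to 57 uM ketoconazole as 100% inhibition.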

[2] = biological target: Cytochrome P450 3A4 (Homo sapiens) (UniProt P08684); assay: qHTS Assay for Activators of Cytochrome P450 3A4 (AID 885); note: nearly all actives have a fitted effect of over 65% in size
In short: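 Luminescent readout of luciferin formed from 25 uM Luciferin-PPXE (KM level) by 20 nM CYP3A4 in 200 mM KPO4, with 60 min NADPH-driven reaction at room temperature after 10 min compound exposure. Ketoconazole (57 uM) defined 100% inhibition.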

[3] = Cell Viability - LYMP2-001 (AID 921); note: potency is the fitted concentration of half-maximal effect; nearly all actives have a fitted effect of over 70% in size
In short: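 Cellular ATP loss read by luciferase luminescence after 24 h compound exposure at 37 C in complete medium. LYMP2-001 lymphoblastoid cells, 2500/well; qHTS concentration-response data fitted with Hill equation for AC50.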

[4] = MultiTox-Fluor Cytotoxicity Assay - LYMP1-002 - Live Cells (AID 955);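 note: potency is the fitted concentration of half-maximal effect; cells exposed to compound for 16 hours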
In short: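 LYMP1-002 lymphoblastoid cells; 2500 cells/well; 16 hr compound exposure, 37 C; MultiTox-Fluor reagent 60 min RT; live-cell fluorescence Ex/Em=405/510; qHTS concentration-response, Hill-equation AC50; tetraoctylammonium bromide positive control.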

[5] = MultiTox-Fluor Cytotoxicity Assay - LYMP1-002 - Dead Cells (AID 960); note: potency is the fitted concentration of half-maximal effect; nearly all actives have a fitted effect of over 60% in size
In short: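 Readout: fluorescence at 485/520 from cell-impermeant bis-AAF-R110 cleaved by proteases leaking from damaged cells. LYMP1-002 lymphoblastoid line, 16 hr compound treatment at 37 C, concentration-response in qHTS format; Hill-equation AC50 values.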

[6] = MultiTox-Fluor Cytotoxicity Assay - LYMP1-003 - Dead Cells (AID 961); note: potency is the fitted concentration of half-maximal effect; nearly all actives have a fitted effect of over 70% in size
In short: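 Dead-cell protease release, detected as bis-AAF-R110 fluorescence at 485/520 nm, was measured in LYMP1-003 cells after 16 h compound treatment at 37 C. AC50 values came from Hill-modeled qHTS curves normalized to DMSO (0%) and 15 uM tetraoctylammonium bromide (100%).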

[7] = Cell Viability - LYMP2-003 (AID 965);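 note: potency is the fitted concentration of half-maximal effect; cells exposed to compounds for 24 h before reading; nearly all actives have a fitted effect of over 50% in size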
In short: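 CellTiter-Glo luminescence quantified ATP loss after 24 h compound treatment of LYMP2-003 lymphoblastoid cells at 37 C. Titration series were fitted with the standard Hill equation to give AC50.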

[8] = biological target: Androgen receptor (Homo sapiens) (UniProt P10275); assay: qHTS assay for small molecule agonists of androgen receptor signaling (AID 588515; active = well fitted curve in the direction sought with a large enough effect in the signal ratio, with a control signal flat; the % refers to the signal ratio; note: % is set by controls: 0 for no effect and ±100 for the full control effect); details: AR-UAS-bla HEK293, beta-lactamase ratio, agonist 16 h; stronger effect = higher value
In short: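 Stimulation of an AR-responsive β-lactamase reporter in GripTite HEK293 cells was measured after 16 h compound exposure at 37 °C, via CCF4 fluorescence after 2 h RT. EC50 from Hill fits, normalized to R1881 at 30 nM.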

[9] = biological target: Androgen receptor (Homo sapiens) (UniProt P10275); assay: qHTS assay for small molecule antagonists of androgen receptor signaling (AID 588516; active = well fitted curve in the direction sought with a large enough effect in the signal ratio, with a control signal flat, not every such curve was filed as active; the % refers to the signal ratio; note: % is set by controls: 0 for no effect and ±100 for the full control effect)
In short: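 Antagonist mode: inhibition of R1881-stimulated (10 nM final) bla reporter in GeneBLAzer AR HEK 293 cells, 16 h at 37C, compounds titrated. IC50 and efficacy from Hill-equation fits of 405/460–530 nm FRET ratios.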

[10] = biological target: Bile acid receptor (Homo sapiens) (UniProt Q96RI1); assay: qHTS assay for small molecule agonists of farnesoid X receptor signaling (AID 588527; calls by dose curve;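 note: series mostly up to about 77 µM; 0% = vehicle basal and 100% = reference agonist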); details: HEK293T FXR-UAS-bla, beta-lactamase ratio, 16 h; activation: stronger effect = higher value
In short: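 Agonist-mode beta-lactamase reporter in GeneBLAzer FXR-UAS-bla HEK293T cells, titration up to 92 uM, 16 h exposure at 37 C, CCF4 fluorescence. Response scaled to DMSO (0%) and 100 uM chenodeoxycholic acid (100%), then Hill-fitted for EC50 and efficacy.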

[11] = biological target: Glucocorticoid receptor (Homo sapiens) (UniProt P04150); assay: qHTS assay for small molecule antagonists of glucocorticoid receptor signaling (AID 588533; active = well fitted inhibition curve with a large enough effect in the signal ratio, with a control signal flat, not every such curve was filed as active; the % refers to the signal ratio;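 note: cells stimulated with 2 nM dexamethasone as agonist; % is set by controls: 0 for no effect and ±100 for the full control effect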)
In short: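 Antagonist-mode qHTS: compound titrations added to GRE-bla HeLa cells, then dexamethasone 2 nM final; 18 h, 37 C. CCF4 FRET fluorescence normalized to dexamethasone and DMSO; IC50 from Hill fit.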

[12] = biological target: Peroxisome proliferator-activated receptor delta (Homo sapiens) (UniProt Q03181); assay: qHTS assay for small molecule antagonists of peroxisome proliferator-activated receptor delta signaling (AID 588535; active = well fitted inhibition curve with a large enough effect in the signal ratio, with a control signal flat, not every such curve was filed as active; the % refers to the signal ratio)
In short: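 Antagonist-mode qHTS using GeneBLAzer PPAR-delta-UAS-bla HEK293T cells; compound exposure 18 hrs at 37 C over a titration. Ratiometric CCF4 fluorescence at 460/530 nm; concentration-response points fitted to the Hill equation.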

[13] = qHTS assay for small molecule agonists of the antioxidant response element (ARE) signaling pathway (AID 651741; active = well fitted activation curve with a large enough effect in the signal ratio; the % refers to the signal ratio; note: potency is the fitted concentration of half-maximal effect; for activation: % of control where 0% means no effect)
In short: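 Agonist activity is measured as ARE-driven beta-lactamase expression in a stable HepG2 reporter line, using 16 h compound treatment at 37 C and a FRET substrate fluorescence readout after 2 h.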

[14] = qHTS assay for small molecule agonists of retinoid X receptor alpha signaling (AID 588544); details: HEK293T RXRa-UAS-bla, beta-lactamase reporter, 18 h; 530 nm emission
[15] = qHTS assay for small molecule activators of the human pregnane X receptor (PXR) signaling pathway (AID 720659; call rule not given here; note: 0% is about no effect)
[16] = biological target: Bile acid receptor (Homo sapiens) (UniProt Q96RI1); assay: qHTS assay for small molecule antagonists of farnesoid X receptor signaling (AID 588526; calls by dose curve; note: % is set by controls: 0 for no effect and ±100 for the full control effect)
In short: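 Beta-lactamase reporter antagonist mode: HEK293T FXR-UAS-bla cells, titrated compound, CDCA stimulation, 16 h 37 C, CCF4 dye 2 h RT. Data normalized to CDCA 50 uM and DMSO; Hill-fit IC50.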

[17] = biological target: Glucocorticoid receptor (Homo sapiens) (UniProt P04150); assay: qHTS assay for small molecule agonists of glucocorticoid receptor signaling (AID 588532; active = well fitted curve in the direction sought with a large enough effect in the signal ratio, with a control signal flat; the % refers to the signal ratio;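 note: 100% = dexamethasone at 0.1 µM and 0% = DMSO only wells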); details: HeLa MMTV-bla, beta-lactamase ratio, agonist, 18 h; activation: stronger effect = higher value, percent of dexamethasone control, DMSO zero
In short: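 Quantitative HTS using CellSensor MMTV-bla HeLa cells in charcoal/dextran-treated serum; compounds tested up to 92 uM. After 18 h at 37 C, CCF4 dye reported reporter induction.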

[18] = biological target: Vitamin D3 receptor (Homo sapiens) (UniProt P11473); assay: qHTS assay for small molecule agonists of vitamin D receptor signaling (AID 588543; calls by dose curve;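 note: 0% = DMSO basal and 100% = reference agonist control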)
In short: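 Agonist-mode beta-lactamase reporter: HEK293T VDR-UAS-bla cells in charcoal-stripped 2% FBS, compound series 16 h 37 C, CCF4 2 h RT. EC50 from Hill fit, scaled against DMSO and 50 nM calcitriol control.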

[19] = qHTS assay for small molecule activators of the nuclear factor-kappa B (NF-kB) signaling pathway (AID 651749; active = well fitted activation curve with a large enough effect in the signal ratio; the % refers to the signal ratio; note: series mostly up to about 77 µM; % of control where 0% means no effect); details: NF-kB-bla ME-180 cells, beta-lactamase FRET ratio, 16 h; activation: stronger effect = higher value
In short: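 FRET-based beta-lactamase detection in ME-180 cells reports NF-kB response-element-driven transcription following overnight (16 hr) compound treatment.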

Chain of Cytochrome P450 3A4 (Homo sapiens) (P08684 whole entry, looked up): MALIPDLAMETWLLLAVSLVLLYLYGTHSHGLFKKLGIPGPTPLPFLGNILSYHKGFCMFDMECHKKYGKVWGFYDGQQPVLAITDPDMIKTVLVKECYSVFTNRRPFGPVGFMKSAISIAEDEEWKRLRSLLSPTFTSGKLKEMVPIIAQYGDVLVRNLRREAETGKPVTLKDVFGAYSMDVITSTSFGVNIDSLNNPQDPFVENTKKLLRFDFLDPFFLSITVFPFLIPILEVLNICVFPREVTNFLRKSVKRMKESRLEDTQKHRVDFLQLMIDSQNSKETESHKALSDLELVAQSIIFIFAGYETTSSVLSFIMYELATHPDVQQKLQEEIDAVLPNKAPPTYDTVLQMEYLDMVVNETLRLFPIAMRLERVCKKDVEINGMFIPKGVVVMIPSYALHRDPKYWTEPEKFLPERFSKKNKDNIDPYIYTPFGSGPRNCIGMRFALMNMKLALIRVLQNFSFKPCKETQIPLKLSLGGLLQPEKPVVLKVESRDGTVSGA
Chain of Vitamin D3 receptor (Homo sapiens) (P11473 whole entry, looked up): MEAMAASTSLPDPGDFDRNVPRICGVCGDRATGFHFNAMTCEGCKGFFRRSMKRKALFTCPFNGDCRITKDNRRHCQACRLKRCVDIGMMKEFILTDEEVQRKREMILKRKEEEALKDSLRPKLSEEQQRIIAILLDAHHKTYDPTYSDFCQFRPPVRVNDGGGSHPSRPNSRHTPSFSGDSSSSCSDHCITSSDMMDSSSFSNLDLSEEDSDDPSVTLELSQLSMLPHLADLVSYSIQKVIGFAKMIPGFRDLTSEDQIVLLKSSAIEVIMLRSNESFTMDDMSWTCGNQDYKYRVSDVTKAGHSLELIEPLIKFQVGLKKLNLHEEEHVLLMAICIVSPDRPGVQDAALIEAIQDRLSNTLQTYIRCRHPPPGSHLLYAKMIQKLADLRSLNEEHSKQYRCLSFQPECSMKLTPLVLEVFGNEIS
Chain of Glucocorticoid receptor (Homo sapiens) (P04150 whole entry, looked up): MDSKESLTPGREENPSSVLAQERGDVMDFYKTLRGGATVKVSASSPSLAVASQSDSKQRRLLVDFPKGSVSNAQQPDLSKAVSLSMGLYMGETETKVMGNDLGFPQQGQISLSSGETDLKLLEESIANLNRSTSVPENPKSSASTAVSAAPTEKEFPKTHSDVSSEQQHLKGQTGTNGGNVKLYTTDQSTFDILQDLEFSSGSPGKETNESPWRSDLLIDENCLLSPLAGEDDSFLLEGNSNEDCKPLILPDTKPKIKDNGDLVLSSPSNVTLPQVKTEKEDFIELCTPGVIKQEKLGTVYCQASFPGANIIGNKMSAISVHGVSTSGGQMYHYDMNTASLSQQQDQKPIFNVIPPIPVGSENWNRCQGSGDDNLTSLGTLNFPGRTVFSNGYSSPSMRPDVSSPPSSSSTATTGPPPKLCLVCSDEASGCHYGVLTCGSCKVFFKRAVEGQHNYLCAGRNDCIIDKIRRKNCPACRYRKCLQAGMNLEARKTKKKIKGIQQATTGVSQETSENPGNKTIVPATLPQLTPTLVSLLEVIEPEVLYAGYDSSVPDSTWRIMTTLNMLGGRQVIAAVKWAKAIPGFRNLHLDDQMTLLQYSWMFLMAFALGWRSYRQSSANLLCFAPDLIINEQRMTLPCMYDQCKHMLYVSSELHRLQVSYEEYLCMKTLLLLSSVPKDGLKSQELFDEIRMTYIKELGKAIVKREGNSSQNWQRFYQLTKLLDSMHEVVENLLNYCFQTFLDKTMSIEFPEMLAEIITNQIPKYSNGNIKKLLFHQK
Chain of Peroxisome proliferator-activated receptor delta (Homo sapiens) (Q03181 whole entry, looked up): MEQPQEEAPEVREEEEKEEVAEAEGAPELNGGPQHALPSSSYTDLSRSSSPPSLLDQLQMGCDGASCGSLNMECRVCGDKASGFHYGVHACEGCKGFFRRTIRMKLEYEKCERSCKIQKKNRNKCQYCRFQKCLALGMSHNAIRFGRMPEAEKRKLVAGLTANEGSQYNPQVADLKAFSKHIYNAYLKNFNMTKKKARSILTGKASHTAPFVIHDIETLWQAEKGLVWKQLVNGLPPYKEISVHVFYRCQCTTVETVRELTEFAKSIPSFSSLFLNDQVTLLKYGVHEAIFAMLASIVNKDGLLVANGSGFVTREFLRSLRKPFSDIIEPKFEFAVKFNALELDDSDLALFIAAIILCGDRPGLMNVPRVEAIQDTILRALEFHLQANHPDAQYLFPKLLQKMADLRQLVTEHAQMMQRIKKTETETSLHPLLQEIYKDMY
Chain of Bile acid receptor (Homo sapiens) (Q96RI1 whole entry, looked up): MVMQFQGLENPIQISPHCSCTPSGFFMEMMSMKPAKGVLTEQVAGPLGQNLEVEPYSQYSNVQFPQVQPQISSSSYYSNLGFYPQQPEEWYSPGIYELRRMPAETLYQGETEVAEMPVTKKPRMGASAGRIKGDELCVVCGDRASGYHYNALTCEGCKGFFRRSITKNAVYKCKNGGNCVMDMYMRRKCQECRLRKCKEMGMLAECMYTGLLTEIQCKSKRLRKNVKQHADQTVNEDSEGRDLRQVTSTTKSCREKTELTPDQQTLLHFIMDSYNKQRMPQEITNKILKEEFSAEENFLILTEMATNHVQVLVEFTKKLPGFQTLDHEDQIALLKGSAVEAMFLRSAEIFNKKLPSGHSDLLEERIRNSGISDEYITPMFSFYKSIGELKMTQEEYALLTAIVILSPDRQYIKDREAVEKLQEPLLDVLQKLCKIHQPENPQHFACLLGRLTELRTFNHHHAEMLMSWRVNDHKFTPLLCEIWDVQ
Chain of Androgen receptor (Homo sapiens) (P10275 whole entry, looked up): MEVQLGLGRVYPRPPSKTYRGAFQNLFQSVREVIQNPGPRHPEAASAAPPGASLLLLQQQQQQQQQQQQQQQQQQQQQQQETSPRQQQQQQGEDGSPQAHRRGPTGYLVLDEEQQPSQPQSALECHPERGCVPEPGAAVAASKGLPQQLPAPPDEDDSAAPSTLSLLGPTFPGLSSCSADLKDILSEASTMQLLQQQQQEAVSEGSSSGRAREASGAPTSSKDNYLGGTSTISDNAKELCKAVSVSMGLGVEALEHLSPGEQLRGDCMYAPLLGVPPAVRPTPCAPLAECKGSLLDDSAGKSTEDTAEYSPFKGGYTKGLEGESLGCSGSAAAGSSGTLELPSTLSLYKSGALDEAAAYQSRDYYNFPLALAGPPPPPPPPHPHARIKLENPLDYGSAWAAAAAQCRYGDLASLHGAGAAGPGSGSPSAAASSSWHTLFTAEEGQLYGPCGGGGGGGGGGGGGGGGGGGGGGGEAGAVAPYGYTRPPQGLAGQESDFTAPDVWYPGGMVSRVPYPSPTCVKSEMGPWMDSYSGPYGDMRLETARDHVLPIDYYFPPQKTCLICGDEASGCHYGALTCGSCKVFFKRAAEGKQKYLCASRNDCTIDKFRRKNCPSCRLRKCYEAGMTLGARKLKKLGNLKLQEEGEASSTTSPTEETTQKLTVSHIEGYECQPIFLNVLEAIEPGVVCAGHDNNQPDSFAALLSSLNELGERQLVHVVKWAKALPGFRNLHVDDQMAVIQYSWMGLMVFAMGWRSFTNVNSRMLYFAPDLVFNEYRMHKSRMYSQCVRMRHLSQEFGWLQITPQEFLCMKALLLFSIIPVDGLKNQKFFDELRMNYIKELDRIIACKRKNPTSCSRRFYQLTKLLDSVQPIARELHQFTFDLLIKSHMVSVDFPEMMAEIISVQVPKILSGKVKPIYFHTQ

c1cc(OCC2CO2)cc(OCC2CO2)c1 (stereo unspecified)
active: Potency [1] 15.8 µM | Potency [3] 31.6 µM | Potency [4] 31.6 µM | Potency [5] 25.1 µM | Potency [6] 39.8 µM | Potency [7] 25.1 µM | Potency [13] 29.8 µM
inactive: Potency [2] | activation [8] -20.7% | Potency [9] | activation [10] 0.408% | Potency [11] | Potency [12]

c1cc2c3c(cccc3c1)CC2
-7.15%: max response [14]
inactive: activation [8] 5.35% | Potency [9] | Potency [11] | Potency [12] | Potency [13] | outcome [15]

CCCCN(CC)C(=O)SCCC
inactive: activation [8] 8.69% | Potency [16] | activation [10] 3.83% | activation [17] 4.14% | Potency [11] | Potency [12] | outcome [18] | activation [19] -0.995% | outcome [15]
-10.1%: max response [14]

CCc1ccc(C(=O)NN(C(=O)c2cc(C)cc(C)c2)C(C)(C)C)cc1
active: Potency [1] 3.98 µM
inactive: Potency [2] | activation [17] -6.89% | Potency [11] | outcome [18] | activation [19] -3.3%
1.33%: max response [14]

CCCCC(CC)CO[N+](=O)[O-] (stereo unspecified)
inactive: activation [17] -6.71% | Potency [11] | Potency [12] | outcome [18] | outcome [15]
-0.882%: max response [14]

CNC(=O)O/N=C(\SC)C(=O)N(C)C
-12.6%: max response [14]
inactive: activation [8] -0.759% | Potency [9] | Potency [12] | outcome [18] | outcome [15]

Clc1ccccc1-c1nnc(-c2ccccc2Cl)nn1
-1.99%: max response [14]
inactive: Potency [12]

— PubChem BioAssay (NCATS)
